An excerpt weighted towards active compounds, which were near 4% of everything screened.
TRPM1 prom inh: inhibitors of MITF-driven TRPM1 promoter in melanoma cells. inhibition, % at 12.5 µM. 330,000 tested, 0.83% active. AID 488899. SK-MEL-5 TRPM1 promoter luciferase, 24 h;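 active = mean inhibition across replicates of 60% or more, whatever share of single replicates reaches that level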
esBAF inh: blocks esBAF chromatin remodeling in mouse ES cells | Bmi1-luciferase knock-in reporter, 24 h; 100% = twice the neutral-well signal | reporter increase, % at 12.5 µM | 350,000 tested, 2% active | AID 602393; in the data active = activation above about 40%;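 also: 0% = median of the plate's neutral control wells and 100% = double that signal; a rise in the Bmi1 reporter signal indicates esBAF inhibition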
MITF TRPM1 HTS: MITF TRPM1 promoter activation in melanoma cells | SK-MEL-5 TRPM1-promoter luciferase, 24 h; % of positive control, neutral wells = 0 | activation, % at 12.5 µM | 300,000 tested, 0.75% active;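 active = mean activation of at least 80% with every replicate also reaching 80%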;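 also: 0% = neutral control wells and 100% = parthenolide positive control wells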
EBV LMP1 NFkB: reduces LMP1-driven NF-kappaB luciferase signal | LMP1-induced NF-kappaB luciferase reporter cells, luminescence | inhibition, % at 12.5 µM | 350,000 tested, 0.69% active; in the data active = inhibition above about 41%;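 also: 0% = neutral control wells and 100% = reference inhibitor control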
C2C12 statin: protects C2C12 myotubes from simvastatin toxicity; ATP luminescence, 48 h; scaled: DMSO 0, geranylgeraniol control 100; rescue of ATP level, % at 7.49 µM; 330,000 tested, 0.78% active; AID 602340;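 active = mean ATP rescue above about 67%, or every replicate alone reaching that limit, limit read from the data, passing the limit was not always enough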;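 also: myotubes were challenged with 10 µM simvastatin during compound exposure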
Wnt act: Wnt/beta-catenin pathway activation; Wnt/beta-catenin reporter cell assay, activator, plate reader; activation, % at 9.35 µM; 300,000 tested, 1.2% active; in the data active = activation above about 30%, passing the limit was not always enough;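 also: 0% = neutral control wells and 100% = positive control wells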
Starred values were filed as active, the others as inactive; ? = inconclusive; / = not tested or not shown.

SMILES	TRPM1 prom inh	esBAF inh	MITF TRPM1 HTS	EBV LMP1 NFkB	C2C12 statin	Wnt act
CSc1nc2c(cnn2-c2ccccc2)c(=O)n1N	-58	48*	59	8	11	/
CCOC(=O)c1c(C)[nH]c(N=Nc2ccccc2C)c1C	-76	48*	79	-44	-17	/
O=C(OCc1cncs1)c1ccccc1Cl	6	6	-2	3	5	-2
Cc1ccc(S(=O)(=O)N[C@H]2CC[C@@H](CCNC(=O)Nc3ccc(Cl)cc3)O[C@H]2CO)cc1	/	45*	/	/	-6	/
O=C1NCCc2c1[nH]c1c(Cl)ccc(Cl)c21	-15	-15	12	23	7	/
Oc1ccc(Br)cc1C=Nc1ccc(Cl)cc1	-3	/	4	-19	/	0
CCN(c1ccccc1)S(=O)(=O)c1ccc(Cl)c(NC(=O)Nc2ccc(Cl)cc2C#N)c1	9	/	-9	85*	/	18
Cc1cc(C(F)F)n2nc(C(=O)Nc3cc(C)on3)nc2n1	-7	-2	7	-1	-8	/
O=C(/C=C/c1ccccc1)Nc1cc(NC(=O)/C=C/c2ccccc2)cc(C(=O)O)c1	18	-6	-17	8	1	1
CNc1nc(N)c([N+](=O)[O-])c(NCc2ccccc2)n1	-23	/	17	8	/	-1
CCOc1ccc(C2NC(=O)CCC2[N+](=O)[O-])cc1 (stereo not drawn)	3	-9	/	-8	13	-1
COc1ccc(S(=O)(=O)N2CCN(C(=O)CCSc3ccccc3)CC2)cc1	0	6	1	-6	-23	-6
COc1ccc(OC2CCN(S(=O)(=O)c3ccccc3)CC2)cc1	-5	-3	5	-3	4	-2
CCN1C(=O)S/C(=C/c2ccsc2)C1=O	-42	5	38	-2	5	25
COc1ccc(CNC(=O)C2CCN(S(=O)(=O)c3ccc4c(c3)C(C)(C)C(=O)N4C)CC2)cc1	3	0	-1	-2	86*	-2
O=C(COC(=O)C1CC1)Nc1ccc2[nH]c(=O)[nH]c2c1	-1	-2	0	3	5	1
COc1cc(Cl)ccc1OCc1cc(C(=O)N2CCCCCC2)no1	-18	45*	22	-8	-2	1
C/C(=N\OCc1ccc(C#N)cc1)c1ccc(S(=O)(=O)N(C)C)cc1	-95	51*	96*	-12	6	23
O=S(=O)(Nc1nc2c(s1)CCCC2)c1ccc2ccccc2c1	-5	-1	5	2	123*	/
CC(=O)c1sc(NC(=O)c2ccccc2C)nc1C	-65	76*	67	-9	-19	9
CCC(=O)Nc1nc(-c2ccccc2)ns1	-60	43*	/	-31	-9	/
CCCCCCOC(=O)c1ccccc1NC(=O)/C=C/C(=O)O	0	36	/	-4	12	34*
Cc1ccc2[nH]c3c(c2c1)CC/C(=C/c1ccccc1)C3=O	-43	91*	/	2	-2	-3
Cc1nc2sc(C(c3ccc(Br)cc3)N3CC(C)OC(C)C3)c(O)n2n1 (stereo not drawn)	6	6	-4	-1	91*	/
N/C(=N\OC(=O)c1ccc(Br)cc1)c1ccncc1	-95	?	98*	-46	-1	12
SMILES	TRPM1 prom inh	esBAF inh	MITF TRPM1 HTS	EBV LMP1 NFkB	C2C12 statin	Wnt act
CCCCN(CC)CCCNC(=O)c1cc2c(=O)n(CC)c3ccccc3c2s1	69*	8	-68	-25	97*	0
Cc1ccc2oc(NC(=O)N3CCOCC3)cc(=O)c2c1	-7	8	/	-2	-6	/
Cc1ccc(Cn2ccc(NC(=O)c3noc4c3CCCCC4)n2)cc1	-25	37	23	-18	2	/
CCC12CC3CC(C1)CC(C(=O)Nc1nn[nH]n1)(C3)C2	1	-10	4	-3	63	/
COc1ccc(OC)c(NC(=O)C2(C)CCN2C(=O)C2(c3ccccc3)CCCC2)c1 (stereo not drawn)	/	7	/	/	-8	-1
Cc1ccc(C)c2c1c1ccccc1n2C	13	-14	-10	-4	-16	-1
Clc1ccc(-c2nc3ccc(Cl)cn3c2Cc2ccsc2)cc1	/	71*	/	/	-13	19
CC(C)(C)CC(=O)Nc1nnc(-c2cccs2)s1	-40	48*	44	-10	15	52*

Compound activity deposited in PubChem BioAssay by Broad Institute.
